Hit rate of the full screen: of about 360,000 compounds, about 25,000 (6.9%) were called active. Where a call stands in place of a potency, no number is given. Inconclusive results (about 9%) are left out. The full list was thinned out, with actives kept by preference. Values without a mark were called inactive. The call rests on the fitted dose curve; in most records, active means well fitted inhibition curve with a large enough effect; inconclusive means small, poorly fitted or top-dose-only effect; inactive means flat fitted curve, though single readings scatter.
These compounds were tested against Luciferin 4-monooxygenase (Photinus pyralis) (UniProt P08659) (assay: qHTS profiling assay for firefly luciferase inhibitor/activator using purifed enzyme and Km concentrations of substrates (counterscreen for miR-21 project)). Conditions: purified FLuc, luminescence inhibition; series mostly up to 57.5 µM.
Chain of Luciferin 4-monooxygenase (Photinus pyralis) (P08659 whole entry, looked up): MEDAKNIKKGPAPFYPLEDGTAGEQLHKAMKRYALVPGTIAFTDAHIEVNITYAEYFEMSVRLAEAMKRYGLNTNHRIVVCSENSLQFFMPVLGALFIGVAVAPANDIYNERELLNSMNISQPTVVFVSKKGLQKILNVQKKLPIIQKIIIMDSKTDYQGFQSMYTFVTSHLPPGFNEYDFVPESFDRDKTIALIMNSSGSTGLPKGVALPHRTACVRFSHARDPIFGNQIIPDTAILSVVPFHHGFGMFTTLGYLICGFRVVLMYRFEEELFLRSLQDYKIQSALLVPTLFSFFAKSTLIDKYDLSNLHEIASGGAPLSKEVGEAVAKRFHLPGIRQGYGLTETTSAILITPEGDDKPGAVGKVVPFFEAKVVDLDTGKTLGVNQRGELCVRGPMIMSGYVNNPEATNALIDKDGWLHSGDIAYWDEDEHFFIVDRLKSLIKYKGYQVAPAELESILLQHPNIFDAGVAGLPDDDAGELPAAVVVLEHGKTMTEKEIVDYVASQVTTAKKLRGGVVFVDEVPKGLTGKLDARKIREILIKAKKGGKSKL
Description: MLPCN Grant: 1 R21 NS059478-01 (miR-21 grant) Assay Provider: NCGC NCGC Assay Overview: Firefly (Photinus pyralis) luciferase is one of the most commonly used transcriptional reporters for a number of reasons. It is considered one of the more dynamically responsive reporters -that is, responsive to changes in reporter transcription - as it requires no post-translational modifications and is enzymatically active directly after protein synthesis (Wood, 1998). Additionally, the half-life of the luciferase protein is short relative to other reporter-gene products (Wood, 1995). Whereas reporters with long half-lives potentially allow for increased signal due to accumulation of reporter-gene product, once accumulated in the cell, dynamic changes in reporter-gene expression may be difficult to detect(Fan and Wood, 2007; Almond et al., 2004). It has been shown that wild-type P. pyralis luciferase has a half-life of approximately […] hours in mammalian cells (Thompson et al., 1991). Firefly luciferase reporter-gene assays are also generally considered one of the most sensitive assay types (Wood, 1995; Wood, 1998). Although light produced in a bioluminescence reaction is of lower intensity than that produced during fluorescence emission, this is offset by little to no background light inherent to luminescent assays. Thus the luciferase reporter can be expressed at much lower levels than fluorescent proteins while still providing robust signal. # However, it was initially observed, in 1991, by Thompson et al., that compounds that resemble the substrates of firefly luciferase (FLuc) can act as competitive inhibitors of the enzyme, and that these compounds, upon interaction with luciferase in the cell, can actually stabilize the protein and increase its half-life. Accumulated intracellular FLuc protein can be measured as an increase in luminescence signal, upon addition of detection reagents (which contain high concentrations of FLuc substrates) commonly used in high-throughput screening. In cell-based reporter gene assays that use FLuc as the reporter gene to quantitate the potential influence of a given compound against the target biology, this apparent increase in luminescence can mistakenly be interpreted as identification of a compound that is active against the target of interest. This is the case for the miR-21 FLuc reporter gene assay used to identify inhibitors of the miR-21 pathway (PubChem AID 2289) - compounds of interest will inhibit miR-21 biogenesis/expression or activity, and are identified by causing an increase in luminescence, due to increased FLuc translation. However, FLuc inhibitory compounds that stabilize the FLuc protein will give an identical read-out, making it difficult to distinguish compounds that are active against the target from those active against FLuc. Previous profiling work to determine the prevalence of compounds that affect FLuc enzymatic activity (PubChem AID 411) identified that ~3% of the MLSMR library (then at ~72K) inhibited FLuc. […] Since the MLSMR had grown to ~350K compounds, and since it was expected that a significant percentage of compounds found active in the miR-21 FLuc assay would be FLuc inhibitors, the library was screened for activity against FLuc using a biochemical assay of purified FLuc and KM concentrations of FLuc substrates (D-luciferin and ATP).
NCGC Assay Protocol Summary: Reagents: 50mM Tris acetate, pH 7.5; 10mM Mg acetate; 10uM D-luciferin (Sigma #L9504); 10uM ATP; 0.01% Tween-20; 0.05% BSA; 10nM P. pyralis luciferase (Sigma #L9506) Control compounds used were two known firefly luciferase inhibitors (compounds (2) and (5) in Auld et al., 2010), and DMSO. […]
In the case of `CCOc1c(Br)cc(/C=C2\C(=O)N(CCC#N)N=C2C)cc1OC`, the Potency is reported as “inactive”. With `O=c1[nH]c(N2CCOCC2)nc2ccccc12` the Potency was “inactive”. In the case of `COC(=O)CNS(=O)(=O)c1ccc(Cc2ccc(S(=O)(=O)NCC(=O)OC)cc2)cc1`, the Potency is reported as 3.79 µM (active). With `CC(C)c1ccc(Cn2c(COc3ccccc3)nc3ccccc32)cc1` the Potency was 19 µM (active). `COc1ccc(CCC(=O)OCC(=O)Nc2ccc(C)c(S(=O)(=O)N(C)C)c2)cc1` was tested, and the Potency was “inactive”. For `CC(=O)Nc1nc2ccccc2n1Cc1ccc(C)cc1`, the Potency was “inactive”. `CS(=O)(=O)c1ccc(C(=O)OCC(=O)NNC(=O)COc2ccc(Cl)cc2)cc1` was tested, and the Potency was “inactive”. With `CCCCN(CCCNC(=O)c1cc(Nc2ccccc2OC)nc2ccccc12)c1ccccc1` the Potency was “inactive”. In the case of `O=C(c1cccc(Cl)c1)N1CCN(CCc2ccncc2)CC1`, the Potency is reported as “inactive”. In the case of `C/C(=C\c1ccccc1)C1NC(=O)c2c(sc3c2CCCC3)N1` (stereo not given), the Potency is reported as “inactive”. With `COc1ccc(CCNc2nc(-c3ccc(Cl)cc3)cc(C(F)(F)F)n2)cc1OC` the Potency was “inactive”. `COc1ccc(/C=C2/SC(=O)N(CCCCCC(=O)Nc3ccccc3C(=O)O)C2=S)cc1` was tested, and the Potency was 16.9 µM (active). `Cc1ccc(C(=O)COc2cccc(NC(=O)c3ccco3)c2)cc1` was tested, and the Potency was 23.9 µM (active). For `O=C(Nc1cccc2cccnc12)c1cccc(N2C(=O)CCC2=O)c1`, the Potency was 13.5 µM (active). For `COC(=O)[C@H](Cc1ccccc1)NC(=O)Nc1ccc(OC)cc1`, the Potency was “inactive”. In the case of `COc1cccc(/C=C/C(=O)Nc2ccc3c(c2)OCCO3)c1`, the Potency is reported as 0.757 µM (active). With `COc1ccc(OCc2cc(C(=O)N3CCCC3)no2)c2ccccc12` the Potency was 9.53 µM (active). In the case of `COc1cc(NC(=O)c2ccc3c(c2)OCO3)ccc1NC(=O)c1cccs1`, the Potency is reported as 10.7 µM (active). For `CCOC(=O)C1C(=O)NC(N2CCN(c3ccccc3)CC2)=NC1c1ccco1` (stereo not given), the Potency was “inactive”. With `CCCCN(C(=O)C(CCSC)N1C(=O)c2ccccc2C1=O)c1c(N)n(CCC)c(=O)[nH]c1=O` (stereo not given) the Potency was “inactive”. `N#CCC(=O)Nc1ccc(C(=O)OCC(=O)Nc2sc3c(c2C#N)CCCC3)cc1` was tested, and the Potency was “inactive”. For `Cc1ccc(CSc2nc3cccnc3n2Cc2ccc(C(=O)NC3CC3)cc2)cc1`, the Potency was 0.379 µM (active). With `O=S(=O)(O)Oc1c[nH]c2ccccc12` the Potency was 12 µM (active). For `O=S(=O)(NCCS(=O)(=O)N1CCN(c2ccccc2)CC1)c1ccc(Cl)cc1`, the Potency was “inactive”. In the case of `CSCCC(NC(=O)c1ccccc1)C(=O)N1CCN(Cc2ccc(Cl)cc2)CC1` (stereo not given), the Potency is reported as “inactive”. In the case of `COc1cc(C=O)ccc1Oc1nnnn1-c1ccccc1`, the Potency is reported as “inactive”. In the case of `COc1ccc(C2CC(c3cccs3)=NN2c2ccc(F)cc2)cc1OC` (stereo not given), the Potency is reported as “inactive”. With `CS(=O)(=O)Nc1ccccc1C(=O)OCC(=O)NC1CC1` the Potency was “inactive”. With `COc1ccc(CC(=O)c2ccc(O)cc2O)cc1OC` the Potency was “inactive”. `CN1CCC(N(C)S(=O)(=O)c2ccc(NC(=O)c3cccc(C#N)c3)cc2)CC1` was tested, and the Potency was “inactive”. `O=C1CC2(CCN(C(=O)COc3ccc(F)cc3)CC2)Oc2ccccc21` was tested, and the Potency was “inactive”. For `Cc1cc(C(=O)N/N=C/c2ccc(O)c([N+](=O)[O-])c2)c(C)n1-c1ccc(F)cc1`, the Potency was 2.39 µM (active). For `COc1cc(Cl)c(C)cc1Nc1nnc(-n2nc(C)cc2C)c2ccccc12`, the Potency was “inactive”. In the case of `CC1CCN(S(=O)(=O)c2ccc3c(c2)N(CC(=O)NCCc2ccccc2)C(=O)CO3)CC1`, the Potency is reported as “inactive”. With `Cc1ccc(S(=O)(=O)N(C)C)cc1NC(=O)c1ccccc1Br` the Potency was “inactive”. In the case of `CCOC(=O)c1ccc(NC(=O)CCn2cnnn2)cc1`, the Potency is reported as “inactive”. For `COc1ccc(-c2cc3nc(C)c(CCC(=O)NC(C)CCc4ccco4)c(C)n3n2)c(OC)c1` (stereo not given), the Potency was “inactive”. With `CC(C)CC(=O)NCC(c1ccc2c(c1)OCO2)N1CCN(c2ccc(F)cc2)CC1` (stereo not given) the Potency was “inactive”. In the case of `Cc1ccc(Cn2c(=O)n(CCCC(=O)NCc3ccccc3Cl)c(=O)c3ccccc32)cc1`, the Potency is reported as “inactive”. In the case of `CCOc1ccccc1CNC(=O)Nc1cn(CC(C)C)c(=O)c2ccccc12`, the Potency is reported as “inactive”. `O=C(COc1ccc(Cl)cc1)Nc1ccccc1OCc1cc(=O)n2ccccc2n1` was tested, and the Potency was “inactive”. In the case of `COc1ccc(C)cc1NC(=O)C(=O)NCCc1sc(-c2cccc(C)c2)nc1C`, the Potency is reported as “inactive”. Work on `O=C(Nc1ccccc1F)c1cc(S(=O)(=O)N2CCCCC2)cs1` yielded an activity change, negative = inhibition of 6.84% [at 2.3 µM]. With `FC(F)(F)c1cnc(Oc2ccccc2-c2nnc(-c3ccc(Cl)cc3)o2)c(Cl)c1` the Potency was “inactive”. In the case of `CCOCCCNC(=O)c1c(NC(=O)Cc2coc3c(C)c(C)ccc23)sc2c1CCC2`, the Potency is reported as “inactive”. With `Cn1c(=O)n(C)c2cc(/C=N/NC(=O)c3cccc(Br)c3)ccc21` the Potency was “inactive”. For `O=c1[nH]c(CN2CCOCC2)nc2cc(Cl)ccc12`, the Potency was “inactive”. With `O=S(=O)(c1cccc(-c2nnc3n2CCCCC3)c1)N1CCOCC1` the Potency was “inactive”. With `COC(=O)c1ccc(Sc2ccc(F)cc2)c(N)c1` the Potency was 21.3 µM (active). `CCC(=O)c1ccc(OC(=O)/C=C/c2cc(OC)c(OC)c(OC)c2)cc1` was tested, and the Potency was “inactive”. With `Cc1cccc(CNC(=O)c2cnc3sc(N4CCCCC4)nn3c2=O)c1` the Potency was “inactive”. In the case of `CC1CN(C(=O)N2CCC(C(=O)NCc3ccco3)CC2)c2cc(Cl)ccc2O1` (stereo not given), the Potency is reported as “inactive”. With `O=C(Nc1ccccc1)c1ccc(NC(=O)c2cccs2)cc1` the Potency was “inactive”. `NC1=NC(c2cc(F)cc(F)c2)n2c(nc3ccccc32)N1` (stereo not given) was tested, and the Potency was “inactive”. For `C/C(N)=C(/C#N)C(=O)COC(=O)CNS(=O)(=O)c1ccc(C)cc1`, the Potency was “inactive”. For `CC(C)C(=O)Nc1nnc(Sc2ccc(N(C)C)cc2)s1`, the Potency was “inactive”. `Cc1ccc(-c2nn3c(=O)cc(CN4CCN(S(=O)(=O)c5ccc(Cl)cc5)CC4)nc3s2)cc1` was tested, and the Potency was “inactive”. With `CC1=C(C(=O)OCc2ccc(C)cc2)C(c2c(Cl)cccc2Cl)CC(=O)N1` (stereo not given) the Potency was “inactive”. For `COc1cc(C)c(C)cc1S(=O)(=O)N1CCCc2ccccc21`, the Potency was “inactive”. In the case of `O=C(Cn1ncc2c3ccccc3n(Cc3ccccc3)c2c1=O)NC1CCCCCC1`, the Potency is reported as “inactive”. In the case of `CCCCc1ccc(NC(=S)N2CCCC(CO)C2)cc1` (stereo not given), the Potency is reported as 2.69 µM (active). With `CCC(CC)C(=O)N1CCc2cc(OC)c(OC)cc2C1COc1ccc(F)cc1` (stereo not given) the Potency was “inactive”. With `Cc1ccc(C2=Nc3c(ccc4ccccc34)C(c3ccncc3)=NN2)cc1` the Potency was “inactive”. With `Cn1cccc1C(=O)N1CCc2ccccc2C1` the Potency was “inactive”. For `COc1cccc(CNC(=O)CCC(=O)N2CC3CCCN3c3ccccc32)c1` (stereo not given), the Potency was “inactive”.

From PubChem BioAssay AID588342 (National Center for Advancing Translational Sciences (NCATS), 2011)
Further: nearly all actives have a fitted effect of over 55% in size.
